Measured values published in PubChem BioAssay (NCI).
The panel holds about 83,000 compounds, 20% with a hit somewhere; the sample as a whole holds those more often.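 Each cell line was grown in a 96-well plate and treated with one concentration of compound for 48 hours. Values below 10 were considered active.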 Unmarked numbers belong to inactive results. Activity calls are given as the source filed them.

Assays:
Assay in all cases: NCI-60 one-dose screen, 48 h (100 = growth as untreated, 0 = no growth, -100 = all killed)
HCT-15 colon = conditions: 10 µM unless noted
HT29 colon = conditions: 10 µM unless noted
SNB-75 CNS = conditions: 10 µM unless noted
SNB-19 CNS = conditions: 10 µM unless noted
U251 CNS = conditions: 10 µM unless noted
PC-3 prostate = conditions: 10 µM unless noted
SK-MEL-5 melanoma = conditions: 10 µM unless noted
UACC-62 melanoma = conditions: 10 µM unless noted
SK-MEL-2 melanoma = conditions: 10 µM unless noted
EKVX NSCLC = conditions: 10 µM unless noted
SN12C renal = conditions: 10 µM unless noted
UO-31 renal = conditions: 10 µM unless noted
TK-10 renal = conditions: 10 µM unless noted
ACHN renal = conditions: 10 µM unless noted
CAKI-1 renal = conditions: 10 µM unless noted
A498 renal = conditions: 10 µM unless noted
CCRF-CEM leukemia = conditions: 10 µM unless noted
MOLT-4 leukemia = conditions: 10 µM unless noted
SK-MEL-28 melanoma = conditions: 10 µM unless noted
LOX IMVI melanoma = conditions: 10 µM

Row | Structure (SMILES) | growth (HCT-15 colon) | growth (HT29 colon) | growth (SNB-75 CNS) | growth (SNB-19 CNS) [%] | growth (U251 CNS) | growth (PC-3 prostate) | growth (SK-MEL-5 melanoma) | growth (UACC-62 melanoma) | growth (SK-MEL-2 melanoma) | growth (EKVX NSCLC) | growth (SN12C renal) | growth (UO-31 renal) | growth (TK-10 renal) | growth (ACHN renal) | growth (CAKI-1 renal) | growth (A498 renal) | growth (CCRF-CEM leukemia) | growth (MOLT-4 leukemia) | growth (SK-MEL-28 melanoma) | growth (LOX IMVI melanoma) [%]
1 | CC(=O)Nc1cccc(Nc2nc(N[C@H]3CCCc4ccccc43)c3ccccc3n2)c1 | 97.5% | 104% | 90.6% | 96.9 | 105% | 115% | 105% | 92% | 123% | 98.7% | 103% | 91.8% | 99.1% | 102% | 89.5% | 105% | 103% | 100% | – | –
2 | COc1cc(C2CC(c3cc(OC)c(OC)c(OC)c3)=Nc3c(N)nc(N)nc3N2)ccc1Oc1nc(NCCO)nc(N2CCOCC2)n1 (stereo unspecified) | 102% | 107% | 88.7% | 94.9 | 101% | 100% | 99% | 102% | 105% | 84.3% | 93% | 84.1% | 120% | 101% | 80.8% | 105% | 102% | 96.7% | 108% | –
3 | Nc1cc2ccccc2c(=O)n1NC(=O)c1ccc(I)cc1 | 102% | 101% | 70% | 95.6 | 97.4% | 100% | 101% | 93.2% | 102% | 94.2% | 107% | 92% | 115% | 106% | 83.6% | 103% | 97.8% | 99.2% | – | –
4 | Cn1cc(-c2nc(N)nnc2-c2c[nH]c3ccc(F)cc23)c2cc(Br)cnc21 | 3.56% (active) | -50.6% (active) | -15.8% (active) | 22.9 | 1.09% (active) | 8.22% (active) | -81.5% (active) | – | -27.7% (active) | 26.2% | 10.4% | 6.23% (active) | 26.2% | 12.2% | -10.9% (active) | -31.2% (active) | 5.12% (active) | -0.149% (active) | 24% | 13.9
5 | N#Cc1c(-c2cccc3ccccc23)cc(-c2cccc(OCC(=O)O)c2)[nH]c1=O | 100% | 102% | 73.7% | 97.1 | 103% | 91.7% | 100% | 90.5% | 115% | 93.5% | 96.8% | 71.3% | 104% | 100% | 74.2% | 99.3% | 96.8% | 85.7% | 102% | –
6 | CC(=O)Nc1ccc(-c2nc3cc(-c4ccc(O)cc4)ccc3n2C)cc1 | 36.8% | 53.6% | 44.1% | 68.8 | 59.9% | 74.6% | 78.3% | 51.4% | 84.1% | 56.3% | 40.1% | 30.8% | 79% | 50.3% | 34.6% | 72.4% | 43.8% | 13.9% | 74.3% | –
7 | CN(C)CCn1c2ccccc2c2nc3cc4ccccc4cc3nc21 | -35.8% (active) | -50.4% (active) | 43% | 28.9 | -69.3% (active) | 3.43% (active) | 14.6% | – | 60.1% | 36.8% | 32.3% | 12.3% | 53% | 7.52% (active) | 4.76% (active) | 80.8% | 18.3% | 7.22% (active) | -80.1% (active) | –
8 | COc1cc2oc(-c3cccc(C(=O)Nc4ccc(Cl)cc4)c3)cc(=O)c2c(OCCNC(=O)[C@@H](N)CCC(=O)O)c1OC | 78% | 50.6% | 86.4% | 93.6 | 87.4% | 79% | 83.6% | 100% | 104% | 70.8% | 61.6% | 80.1% | 114% | 92.5% | 68.9% | 157% | – | 36.6% | 78.8% | –
9 | Cc1c(C(=O)NNC(=O)c2ccc(Cl)cc2)nnn1-c1ccc(Br)cc1 | 98.3% | 96.4% | 90.6% | 97 | 112% | 99.9% | 97.7% | 90.5% | 107% | 99.4% | 102% | 75.9% | 95.4% | 102% | 87.9% | 139% | – | 85.4% | – | –
10 | S=C(NCCc1ccccc1)Nc1ccc(OCc2nc3ccccc3[nH]2)cc1 | 98% | 108% | 103% | 102 | 99.7% | 105% | 102% | 93.1% | 121% | 101% | 96.8% | 84.3% | 112% | 104% | 87.3% | 111% | 96.7% | – | – | –
11 | COc1ccc2oc3c4[nH]c5ccccc5c4c4c(c3c2c1)C(=O)N(C(=O)OC(C)(C)C)C4=O | -23.2% (active) | -32% (active) | -3.78% (active) | 11.8 | 4.43% (active) | -12.9% (active) | -99.3% (active) | -77.3% (active) | -46.8% (active) | -18.9% (active) | -19.3% (active) | -12.8% (active) | -11% (active) | -22.3% (active) | -15.3% (active) | -10.9% (active) | 6.52% (active) | -28.4% (active) | -45.5% (active) | –
